# Hits are enriched below; roughly 10% of the tested compounds scored in any of these assays.
# GLS inh: blocks human kidney-isoform glutaminase activity. O94925. GLS enzymatic activity, qHTS titration. Potency, µM (highest dose often 45.5 µM), inactives show at the highest dose activity change, negative = inhibition, most hits filed as inhibitors. 410,000 compounds, 0.21% hits; also: % is scaled to controls: 0 for no effect and ±100 for the full control effect
#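 Assay buffer: 45 mM KH2PO4 pH 8.2, 0.02% Tween-20. hKGA acts on L-glutamine (1 mM solution added); product glutamate is reported by an oxidase/peroxidase Amplex Red coupling, with fluorescence taken at baseline and 30 min.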
# JMJD2A Tudor inh: JMJD2A Tudor domain (human) inhibition; 390,000 compounds, 4.4% hits; Potency, µM (highest dose often 114 µM), without a hit: top-dose activity change, negative = inhibition, usual class: inhibitors; AlphaScreen JMJD2A-Tudor / H3K4me3 peptide binding; AID 504339; also: % is scaled to controls: 0 for no effect and ±100 for the full control effect; nearly all actives have a fitted effect of over 50% in size
# HP1b chromo inh: inhibitors of HP1-beta chromodomain binding to methylated histone tails. P83916. AlphaScreen HP1-beta / biotin-H3K9me3 peptide binding. Potency, µM (series often up to 114 µM), for inactives: at the top dose activity change, negative = inhibition, most hits filed as inhibitors. 390,000 compounds, 0.56% hits; also: nearly all actives have a fitted effect of over 70% in size
#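 Compound inhibition of the preformed complex between 50 nM HP1-beta and 50 nM biotinylated H3K9me3 peptide was read by AlphaScreen. Buffer was PBS pH 7.4 with 0.01% Tween-20. Incubations ran 30 min at room temperature, with 10 ug/mL donor/acceptor beads.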
# G9a block: G9a (human) methyltransferase inhibition. G9a H3K9 monomethylation, AlphaScreen, 2 h. Potency, µM (doses to about 102 µM), inactives show at the highest dose activity, negative = inhibition, hits mostly inhibitors. 350,000 compounds, 8.8% hits. AID 504332; also: % is scaled to controls: 0 for no effect and ±100 for the full control effect; nearly all actives have a fitted effect of over 75% in size
#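 Methyltransferase reactions run at room temperature for 2 h (20 nM enzyme, 500 nM biotin-H3K9 peptide, 20 uM SAM) after a 15 min compound preincubation; product detected by AlphaScreen beads and anti-H3K9me1 antibody.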
# BAZ2B inh: inhibitors of human BAZ2B bromodomain. Q9UIF8. AlphaScreen BAZ2B-H3K14Ac peptide displacement. Potency, µM (doses to about 114 µM), for inactives: at the top dose activity change, negative = inhibition, most hits filed as inhibitors. 360,000 compounds, 4.4% hits. AID 504333; also: % is scaled to controls: 0 for no effect and ±100 for the full control effect; nearly all actives have a fitted effect of over 60% in size
#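 Complex of BAZ2B and biotin-H3K14Ac (50 nM apiece) forms over 30 min at RT, then faces library compounds up to 110 uM for another 30 min; AlphaScreen beads added, 20 min dark incubation, luminescence read.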
# * hit, by the source's call; ? = inconclusive; . = no result given; [ ] = dose if it differs, or a comment. Calls follow the shape of the dose curve; as a rule, active = well fitted curve in the direction sought with a large enough effect; inconclusive = small, poorly fitted or top-dose-only effect, or another doubt; inactive = no such curve, though single readings can be large; an effect the other way counts as inactive or inconclusive. Potency is read from the fitted curve at half-maximal effect.
SMILES,GLS inh,JMJD2A Tudor inh,HP1b chromo inh,G9a block,BAZ2B inh
COC(=O)C(C)Oc1ccc2c(c1)O/C(=C\c1ccco1)C2=O (configuration not stated),-21%,50µM*,-9%,11µM*,?
Cc1cc(C)c(C(=O)COC(=O)c2cc([N+](=O)[O-])ccc2N2CCOCC2)cc1C,-7%,-26%,18%,16µM*,-25%
COc1cc(CN2CCN(Cc3ccccc3C(F)(F)F)CC2)cc(OC)c1OC,4%,0.79µM*,25µM*,-18%[2.33 µM],20µM*
Cn1c(=O)n(C)c2cc(NS(=O)(=O)c3ccc(Br)cc3)c(NCc3ccccc3)cc21,45%,?,-1%,?,-28%
O=C(C[n+]1ccccc1)N/N=C/c1ccc(Br)cc1,1%,-12%,28%,5%[2.33 µM],-27%
COc1ccc(/C=N/NC(=O)CCOc2ccccc2C)cc1OC,0%,-6%,27%,?,-31%
CC1(C)CC(NC(=S)NCc2ccc3c(c2)OCO3)CC(C)(C)N1,.,.,.,40µM*,56µM*
CCOc1ccc(Oc2ccc(NS(=O)(=O)c3ccc(CCC(=O)O)cc3)cc2)cc1,12%,.,.,.,.
Cc1ccc(NC(=S)NNc2ccc(C(=O)O)cc2[N+](=O)[O-])cc1C,?,7.9µM*,50µM*,.,.
O=C(/C=C/c1ccc([N+](=O)[O-])cc1)Nc1cccc(C(=O)Nc2ccccc2C(=O)O)c1,?,?,?,45µM*,?
O=C(Nc1cc(S(=O)(=O)N2CCOCC2)ccc1N1CCCC1)c1ccccc1C(F)(F)F,7%,-3%,26%,.,.
Cc1ccc2cc(CCNC(=O)c3ccco3)c(=O)[nH]c2c1,16%,-16%,17%,?,-1%
Cc1ccc2c(c1)c1c(n2CC(O)CNC(CO)(CO)CO)CCCC1 (configuration not stated),17%,?,-2%,50µM*,?
CC(NC(=O)COc1ccccc1)C(=O)NCc1ccccc1Cl (configuration not stated),1%,-12%,28%,.,.
N#C/C(=C\c1ccc(OCC(N)=O)cc1)S(=O)(=O)c1ccccc1,3%,3%,47%,?,-12%
CC1=NN(c2ccc(C)c(C)c2)C(=O)/C1=C/c1ccc2c(c1)n(C)c(=O)n2C,-3%,-19%,2%,7.1µM*,?
O=C(NCc1ccc(Cl)cc1)c1ccc2nc[nH]c2c1,15%,-30%,-20%,?,-9%
COc1ccccc1Nc1nc(N)nc(CN2CCOCC2)n1,-1%,-35%,52%,?,56µM*
O=[N+]([O-])c1cnccc1Nc1cccc(F)c1,0%,-30%,3%,7.1µM*,?
CN(C)c1ccc(NS(=O)(=O)c2cc(Cl)ccc2Cl)cc1,58%,56µM*,50µM*,8.9µM*,35µM*
CC(C)OCCCn1c(=S)[nH]c2ncccc2c1=O,-18%,?,-6%,50µM*,-7%
CC1Cc2cc(/C(O)=C3/C(=O)C(=O)N(Cc4ccncc4)C3c3ccc(N(C)C)cc3)ccc2O1 (configuration not stated),2%,?,12%,22µM*,?
Fc1ccc(CNc2ncccn2)cc1,-1%,8%,25%,-3%,4%
COc1ccc2c(-c3ccccc3)cc(N3CCOCC3)nc2c1,1%,1.3µM*,25µM*,2.2µM*,25µM*
COc1ccc(Nc2nc(-c3sc(C)nc3C)cs2)cc1,3%,?,?,.,50µM*
CC(C)(C)C1CCc2c(sc(NC(=O)c3ccncc3)c2C(N)=O)C1 (configuration not stated),-1%,-10%,-1%,-6%[59 µM],4%
CC(Cc1ccccc1)(NC(=O)CN)c1ccccc1 (configuration not stated),.,.,.,18%[59 µM],79µM*
COc1cccc(C(=O)NCCS(=O)(=O)N2CCc3ccccc3C2)c1,4%,-15%,16%,-40%,6%
CCOC(=O)C1(C)CCN1C(=O)c1ccc(F)c(Cl)c1 (configuration not stated),-6%,.,.,.,.
CC(=O)c1ccc(S(=O)(=O)N2CCN(C(=O)c3ccc(COc4ccccc4)o3)CC2)cc1,2%,-28%,6%,50µM*,-3%

# Screening results (PubChem BioAssay)
